Results on 63 molecules are retold here after PubChem BioAssay AID1456 (Vanderbilt High Throughput Screening Facility, 2008).

About 4,100 (2.2%) of roughly 190,000 compounds were called active. This excerpt belongs to a sample that is enriched for actives. A number with no mark means an inactive call.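 The calls were made as follows: active = thallium flux slope and its plate-corrected score both differing from the plate sample mean at a set confidence after two filtering rounds, in either direction; inactive = the rest.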

This experiment deals with Solute carrier family 12 member 5 (Homo sapiens) (UniProt Q9H2X9). As to the kind of experiment: KCC2 cotransporter modulators, thallium flux, primary screen, cell-based, HEK293 KCC2, FluoZin-2 fluorescence, MLSMR (AID 1456).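 Also: slope of fluorescence scaled to starting intensity during 10 to 20 s after thallium.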 Particulars: KCC2 cells, thallium flux FluoZin-2 fluorescence; at 10 µM.
Solute carrier family 12 member 5 (Homo sapiens), sequence (Q9H2X9 whole entry, looked up): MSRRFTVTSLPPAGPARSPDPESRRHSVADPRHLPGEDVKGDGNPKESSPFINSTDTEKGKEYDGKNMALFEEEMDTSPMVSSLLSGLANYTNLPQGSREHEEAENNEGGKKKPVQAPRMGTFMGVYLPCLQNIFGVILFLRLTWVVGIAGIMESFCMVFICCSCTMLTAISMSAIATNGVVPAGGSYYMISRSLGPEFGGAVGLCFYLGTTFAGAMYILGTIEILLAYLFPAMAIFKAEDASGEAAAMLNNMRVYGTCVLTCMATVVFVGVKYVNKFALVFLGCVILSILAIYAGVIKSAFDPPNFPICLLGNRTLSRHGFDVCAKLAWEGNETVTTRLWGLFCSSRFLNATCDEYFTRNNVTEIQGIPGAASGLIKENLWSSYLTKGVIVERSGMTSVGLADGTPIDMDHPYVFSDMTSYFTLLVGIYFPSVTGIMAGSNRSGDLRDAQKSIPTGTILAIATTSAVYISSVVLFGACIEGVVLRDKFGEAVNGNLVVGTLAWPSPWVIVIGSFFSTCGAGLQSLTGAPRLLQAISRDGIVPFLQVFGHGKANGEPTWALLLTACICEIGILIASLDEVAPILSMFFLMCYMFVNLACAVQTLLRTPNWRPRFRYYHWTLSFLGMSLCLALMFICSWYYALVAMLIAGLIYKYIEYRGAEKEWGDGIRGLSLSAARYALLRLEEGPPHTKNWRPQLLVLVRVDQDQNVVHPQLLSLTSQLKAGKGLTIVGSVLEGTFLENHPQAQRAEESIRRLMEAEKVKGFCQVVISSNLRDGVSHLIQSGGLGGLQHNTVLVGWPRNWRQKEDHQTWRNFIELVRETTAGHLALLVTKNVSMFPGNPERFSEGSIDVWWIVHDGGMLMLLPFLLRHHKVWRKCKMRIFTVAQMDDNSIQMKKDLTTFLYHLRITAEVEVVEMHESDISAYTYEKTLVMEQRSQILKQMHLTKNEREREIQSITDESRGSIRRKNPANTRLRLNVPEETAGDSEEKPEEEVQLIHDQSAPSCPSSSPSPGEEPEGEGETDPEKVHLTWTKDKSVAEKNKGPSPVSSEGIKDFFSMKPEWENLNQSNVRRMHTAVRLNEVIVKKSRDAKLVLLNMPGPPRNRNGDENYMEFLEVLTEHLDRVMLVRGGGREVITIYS
For `Cc1cc(NC(=O)OC(C)C)ccc1-c1ccc(NC(=O)OC(C)C)cc1C`, the B-score of Tl+ flux slope (higher = more flux/activation; lower = inhibition) was -0.761.
Next, `COc1ccccc1/C=C/C=N/n1c(-c2ccc(Cl)cc2Cl)n[nH]c1=S`: 11.5 (active).
On to `COc1ccc(/C=N/n2nnnc2N)cc1OC`, for which the B-score of Tl+ flux slope (higher = more flux/activation; lower = inhibition) was 0.513.
With `S=c1[nH]nc(-c2ccco2)n1/N=C/c1ccccc1`, the B-score of Tl+ flux slope (higher = more flux/activation; lower = inhibition) was 4.67.
On to `CC(=O)N(OCc1ccc(OC(C)C)c(Cl)c1)C(C)=O`, for which the B-score of Tl+ flux slope (higher = more flux/activation; lower = inhibition) is 0.219.
With `CCCc1nc2c(c(=O)c3ccccc3n2C)c(=O)n1-c1cc(C)cc(C)c1`, the B-score of Tl+ flux slope (higher = more flux/activation; lower = inhibition) is -2.43.
Consider `COc1ccc(NC(=S)Nc2ccccc2Cl)cn1`, for which the B-score of Tl+ flux slope (higher = more flux/activation; lower = inhibition) is 0.811.
In the case of `CC(Sc1nc2ccccc2c(=O)n1Cc1ccco1)C(=O)c1ccccc1` (stereo not drawn), the B-score of Tl+ flux slope (higher = more flux/activation; lower = inhibition) was -0.121.
With `O=c1c2ccccc2cnn1Cc1n[nH]c(=S)n1-c1ccccc1F` the figure was 0.755; with `COc1ccc(OC)c2sc(NC(=O)C3COc4ccccc4O3)nc12` (stereo not drawn), -1.33.
Take `CC(=O)Nc1ccc(S(=O)(=O)NC2(C(F)(F)F)C(=O)NC(C)=C2C#N)cc1` (stereo not drawn): the B-score of Tl+ flux slope (higher = more flux/activation; lower = inhibition) was -0.983.
Take `COc1ccccc1NC(=O)c1cc(Cl)nc2ccccc12`: the B-score of Tl+ flux slope (higher = more flux/activation; lower = inhibition) was 0.201.
For `COCCNc1nc(-c2ccccc2)nc2c1oc1ccccc12`, the B-score of Tl+ flux slope (higher = more flux/activation; lower = inhibition) was 0.0873.
With `CCC(=O)NNc1cc(=O)c2c(=O)n(C)c(=O)n(C)c2[nH]1` the figure was 1.26; with `Cc1ccc(NCc2n[nH]c(=S)n2-c2ccccc2)cc1Cl`, 20.1 (active); with `Cc1cc(OCCCN2CCN(Cc3ccccc3)CC2)ccc1[N+](=O)[O-]`, -0.489.
As to `O=S(=O)(NC(=S)Nc1ccccc1)c1ccc(F)cc1`, the B-score of Tl+ flux slope (higher = more flux/activation; lower = inhibition) was 0.866.
For the molecule `CC(C)c1ccc(NC(=S)NNc2ccc(Cl)c(C(=O)O)c2)cc1`, the B-score of Tl+ flux slope (higher = more flux/activation; lower = inhibition) is 0.393.
Next, `COc1ccc(NCc2nnc(SCc3ccccc3)n2-c2ccc(OC)cc2)cc1`: -2.95; `Cc1ccc(Cn2c(NC(=O)c3ccco3)nc3ccccc32)cc1`: 1.11.
With `CN(C)S(=O)(=O)c1cccc(NC(=S)NCc2ccc3c(c2)OCO3)c1` the figure was -0.00969.
As for `Cc1ccc(/C=C/C(=O)O)cc1S(=O)(=O)N1CCC(Cc2ccccc2)CC1`, the B-score of Tl+ flux slope (higher = more flux/activation; lower = inhibition) was -2.01.
For `Cc1cc(C)cc(NC(=O)NC2CCN(CC(=O)Nc3cccc(Cl)c3C)CC2)c1`, the B-score of Tl+ flux slope (higher = more flux/activation; lower = inhibition) is 0.963.
`Cc1ccc(N2C(=O)C(CC(=O)Nc3cccc(F)c3)N(CCc3ccncc3)C2=O)cc1` (stereo not drawn): the B-score of Tl+ flux slope (higher = more flux/activation; lower = inhibition) is 1.48.
For `CC(=O)c1ccc(S(=O)(=O)Nc2ccc(C(=O)NCC(c3ccccc3)N(C)C)cc2)cc1` (stereo not drawn), the B-score of Tl+ flux slope (higher = more flux/activation; lower = inhibition) is 0.133.
Turning to `O=C(NCc1ccco1)C1CCCN1S(=O)(=O)c1ccccc1C(F)(F)F` (stereo not drawn), the B-score of Tl+ flux slope (higher = more flux/activation; lower = inhibition) is 0.797.
For the molecule `COc1ccc(NC(=O)c2ccccc2[N+](=O)[O-])cc1OC`, the B-score of Tl+ flux slope (higher = more flux/activation; lower = inhibition) was 4.22 (active).
Consider `COc1ccc2nc(NC(=O)NC3CCCCC3)sc2c1`, for which the B-score of Tl+ flux slope (higher = more flux/activation; lower = inhibition) is -1.35.
Consider `COC(=O)C1=C(C)N=C2SC(C)C(=O)N2C1/C=C/c1ccccc1` (stereo not drawn), for which the B-score of Tl+ flux slope (higher = more flux/activation; lower = inhibition) was 0.122.
As to `CC1CCN(c2c(NCc3ccc(C(=O)NCc4ccccc4)cc3)c(=O)c2=O)CC1`, the B-score of Tl+ flux slope (higher = more flux/activation; lower = inhibition) is -1.1.
Next, `O=C1CC(Cc2ccc(Cl)cc2)C(=O)N1c1cc(Cl)ccn1` (stereo not drawn): -1.2; `Brc1ccc(-c2n(-c3ccccn3)c3ccccc3[n+]2-c2ccccn2)cc1`: 1.55.
On to `O=c1[nH]c2cccnc2n1-c1ccc([N+](=O)[O-])cc1`, for which the B-score of Tl+ flux slope (higher = more flux/activation; lower = inhibition) is 1.09.
With `CS(=O)(=O)N(CC(=O)N1CCN(c2ccc(F)cc2)CC1)C1CCCCC1` the figure was -3.33 (active); with `O=S(=O)(c1ccccc1)N1CN(Cc2ccc(F)cc2)c2nc3ccccc3nc21`, -1.17.
Consider `CCCCn1c(=S)[nH]c2ncccc2c1=O`, for which the B-score of Tl+ flux slope (higher = more flux/activation; lower = inhibition) is 49.5 (active).
Consider `O=C(Oc1c(-c2ccco2)oc2ccccc2c1=O)c1cccnc1`, for which the B-score of Tl+ flux slope (higher = more flux/activation; lower = inhibition) is 40.4 (active).
For the molecule `Clc1cccc(CN2COc3c(cc(Cl)c4cccnc34)C2)c1`, the B-score of Tl+ flux slope (higher = more flux/activation; lower = inhibition) is 4.19 (active).
Consider `Cc1cc(C)nc(SC(C)C(=O)N/N=C/c2cccs2)n1` (stereo not drawn), for which the B-score of Tl+ flux slope (higher = more flux/activation; lower = inhibition) is 5.07 (active).
For the molecule `CCC(C(=O)OCC(=O)Nc1ccc(C(=O)Nc2ccc(OC)cc2)cc1)c1ccccc1` (stereo not drawn), the B-score of Tl+ flux slope (higher = more flux/activation; lower = inhibition) is -0.012.
Next, `CC(CC(=O)N1CCN(c2ccccc2)CC1)c1ccccc1` (stereo not drawn): -0.358; `Cc1cc(-c2n[nH]c(=S)n2/N=C/c2ccco2)n[nH]1`: -0.111.
`COc1cccc2sc(Nc3nc(C)c(C(C)=O)s3)nc12`: the B-score of Tl+ flux slope (higher = more flux/activation; lower = inhibition) is 16.2 (active).
With `CC(=O)NC(=S)Nc1ccc(NC(=S)NC(=O)c2ccc([N+](=O)[O-])cc2)cc1` the figure was 0.484; with `CCn1c(=O)cc(OCC(=O)NCCCN2CCN(c3cccc(Cl)c3)CC2)c2ccccc21`, -4.58; with `CC(C)C[C@H](CO)Nc1nc(N(C)c2cccc(Cl)c2)c2ncn(C(C)C)c2n1`, -0.662.
For `CCC(=O)N1c2ccccc2NC2=C(C(=O)CCC2)C1c1ccco1` (stereo not drawn), the B-score of Tl+ flux slope (higher = more flux/activation; lower = inhibition) is 1.12.
As for `O=C(CN1CCN(c2ccc(Cl)cc2)CC1)NCc1cccs1`, the B-score of Tl+ flux slope (higher = more flux/activation; lower = inhibition) is -1.03.
In the case of `CCOC(=O)c1ccc(NC(=O)CSc2ncccn2)cc1`, the B-score of Tl+ flux slope (higher = more flux/activation; lower = inhibition) was 1.85.
Next, `O=C1N(c2ccccc2)C(=Nc2ccccc2)SC12CC2`: -0.447; `Cc1nc2ccccc2n1CC(=O)N/N=C/c1cccnc1`: 0.307; `Cn1c(CNc2nc(-c3ccccc3)cs2)nnc1SCC(=O)c1ccccc1`: -4.57 (active).
Turning to `COC(=O)c1cccc(NS(C)(=O)=O)c1`, the B-score of Tl+ flux slope (higher = more flux/activation; lower = inhibition) was 0.136.
`Cc1ccc(N(C(=O)c2sc(C)nc2C)C(C(=O)NC(C)(C)C)c2ccncc2)cc1` (stereo not drawn): the B-score of Tl+ flux slope (higher = more flux/activation; lower = inhibition) is 0.0067.
Consider `O=C(O)CCN(Cc1ccccc1)S(=O)(=O)c1c(Cl)cccc1Cl`, for which the B-score of Tl+ flux slope (higher = more flux/activation; lower = inhibition) is -6.63 (active).
Turning to `COc1ccc(NC(=O)N2CCC(Cc3ccccc3)CC2)cc1`, the B-score of Tl+ flux slope (higher = more flux/activation; lower = inhibition) is -5.5 (active).
As for `CCOCCn1c(-c2ccccc2)nc2ccccc21`, the B-score of Tl+ flux slope (higher = more flux/activation; lower = inhibition) is 0.025.
As to `COc1ccc(CC2(CO)CCN(Cc3cnn(C)c3)CC2)cc1`, the B-score of Tl+ flux slope (higher = more flux/activation; lower = inhibition) is 0.00537.
`C/C(=N/NC(=S)Nc1ccccc1)c1ccc2c(c1)OCO2`: the B-score of Tl+ flux slope (higher = more flux/activation; lower = inhibition) was 17.1 (active).
Regarding `O=C(COc1ccccc1)N1CCc2ccccc2C1`, the B-score of Tl+ flux slope (higher = more flux/activation; lower = inhibition) was 0.0757.
Next, `COCCCn1c(-c2cccs2)nc2nc3ccccc3nc21`: 0.0602; `CCCCOc1ccc(CON(C(C)=O)C(C)=O)cc1Cl`: 0.181.
Take `CC(C)Cc1ccc(C(C)C(=N)N)cc1` (stereo not drawn): the B-score of Tl+ flux slope (higher = more flux/activation; lower = inhibition) was 0.737.
